EWS-Fli block – inhibitors of EWS/Fli oncoprotein transcriptional activity; A673 NR0B1-luciferase reporter, viability-normalised; inhibition, % at 12.6 µM; hit rate 0.67% among 350,000; AID 651661;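 active = mean inhibition of at least 50% after viability correction, with every replicate also passing that limit; inconclusive = mean reaches 50% but only one of two replicates passes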;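 also: firefly luciferase signal divided by Alamar Blue viability fluorescence both relative to DMSO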
PGC1a acetyl inh – modulators of PGC1a acetylation | U2OS PGC1a acetylation, AlphaScreen anti-acetyl-lysine; with virally co-expressed GCN5 acetyltransferase | inhibition, % at 15.6 µM | hit rate 0.17% among 350,000;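 active = every replicate shows inhibition of at least 40%; inconclusive = mean inhibition at least 40% but some replicate below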
LGR2 inh – inhibitors of bursicon-induced Drosophila LGR2 receptor cAMP signaling. AID 720647. HEK293 LGR2, CRE-luciferase, bursicon-stimulated, 4 h. inhibition, % at 9.99 µM. hit rate 0.35% among 380,000;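 active = drop in luminescence signal, shown as inhibition above about 50% in the replicate tests, limit read from the data, passing the limit was not always enough; inconclusive = probably only some replicates passing the limit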;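 also: agonist challenge used bursicon conditioned medium at about half maximal strength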
MITF TRPM1 inh – MITF TRPM1 promoter inhibition in SK-MEL-5 cells | SK-MEL-5 TRPM1 promoter luciferase, 24 h | inhibition, % at 12.5 µM | hit rate 0.83% among 330,000 | AID 488899;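 active = mean inhibition across replicates of 60% or more, whatever share of single replicates reaches that level; inconclusive = some that reach 60%, reason not given; inactive = mean inhibition across replicates below 60%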
PAX8 reporter – lowers PAX8-driven luciferase in RMG-I cells; RMG-I TPO-luciferase reporter, SteadyGlo, 24 h; inhibition, % at 12.6 µM; hit rate 1.2% among 360,000; AID 652154;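 active = mean replicate inhibition at least 60% with every replicate also reaching 60%; inconclusive = only one of the two criteria is met; inactive = mean below 60% and not all replicates reaching 60%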;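 also: luciferase light reporting Pax8 driven TPO promoter activity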
LMP1 NFkB inh – reduces LMP1-driven NF-kappaB luciferase signal; LMP1-induced NF-kappaB luciferase reporter cells, luminescence; inhibition, % at 12.5 µM; hit rate 0.69% among 350,000; AID 504558; in the data active = inhibition above about 41%; inconclusive = no clear call, values can overlap the other calls
Hits are given with their value; n = inactive; u = inconclusive; x = no result shown; ! = a repeat was not active. Shown are actives, neighbours in structure and some others; about 2.2% of the full set was active somewhere.

SMILES | EWS-Fli block | PGC1a acetyl inh | LGR2 inh | MITF TRPM1 inh | PAX8 reporter | LMP1 NFkB inh
CN(C)CCCNc1c2c(nc3ccccc13)CCC2 | n | n | n | n | n | n
Cc1cc(NC(=O)c2ccc3c(c2)OCCO3)ccc1NC(=O)c1cc2ccccc2o1 | n | n | u | n | n | n
O=C(Cc1ccccn1)NCC[C@H]1CC[C@@H](NC(=O)Nc2ccc(C(F)(F)F)cc2)[C@@H](CO)O1 | n | 102 | n | x | n | x
CCN(CC)CCNC(=O)c1ccc(NC(=O)c2ccc3c(c2)CCC3)cc1 | n | x | n | n | n | n
N#Cc1ccc(-c2ccc(C3[C@H]4CNC[C@@H]3N4C(=O)NC3CCCCC3)cc2)cc1 (some centres not stated) | n | n | n | x | 73 | x
CC1(C)CC(=O)C2=C(C1)OC1=C(C(=O)CC(C)(C)C1)C2c1ccc(O)cc1O | x | n | x | 101.5 | x | n
CCn1c(SCC(=O)Nc2nc3ccc(OC)cc3s2)nc2c1c(=O)n(C)c(=O)n2C | x | x | 54 | n | x | n
CCOC(=O)N1CCN(Cc2ccc(O)c3ncccc23)CC1 | n | x | n | x | n | x
COc1ccc(S(=O)(=O)Nc2ccc3c(c2)C(=O)N([C@H](C)CO)C[C@H](C)[C@@H](CN(C)Cc2ccc(Cl)c(Cl)c2)OCCCC[C@H](C)O3)cc1 | n | n | n | x | n | x
c1ccc(CN2CCN(c3ncnc4c3[nH]c3ccccc34)CC2)cc1 | x | n | x | n | x | 53
CCc1cc(Cl)c(OC)c(C(=O)NC[C@@H]2CCCN2CC)c1O | n | n | n | n | n | 70.7!
CNC(=O)c1nnsc1S(=O)(=O)c1ccc(Cl)cc1 | 57.7 | x | 102.6 | 85.1 | 107.5 | 67.9
Cn1c(-c2ccccc2)cnc1SCC(=O)N1CCCCC1 | x | n | x | n | x | 66
Brc1ccc2c(c1)C(C1=NCCN1)c1ccccc1CS2 (configuration not stated) | 58.0 | n | n | n | n | n
Fc1cccc(-c2ccc(C3[C@H]4CNC[C@@H]3N4CC3CCOCC3)cc2)c1 (some centres not stated) | x | x | n | x | x | x
O=C(O)CCCNC(=O)C(c1ccccc1)c1ccccc1 | n | x | n | n | 164! | n
C[C@H]1CN([C@@H](C)CO)C(=O)c2cc(NC(=O)Nc3ccc(C(F)(F)F)cc3)ccc2O[C@H]1CN(C)S(=O)(=O)c1ccc(F)cc1 | n | n | n | x | n | x
CO[C@@H]1CN(C)C(=O)c2ccc(NC(=O)Nc3c(C)noc3C)cc2OC[C@@H](C)N(CC2CC2)C[C@@H]1C | n | n | n | x | n | x
COc1cc(NC(=O)c2cccs2)c(C(=O)OCC(=O)c2cc(C)n(-c3ccc(F)cc3)c2C)cc1OC | n | n | n | n | n | n
CN(Cc1ccc(F)cc1)C(=O)CN1CCN(S(=O)(=O)c2ccc3c(c2)OCCCO3)CC1 | n | x | n | x | n | 48
N#Cc1cccc(-c2ccc(C3[C@@H]4CN(C(=O)C5CCOCC5)C[C@H]3N4)cc2)c1 (some centres not stated) | n | n | n | x | n | x
O=C1C=CC(=O)c2c(O)c(N3CCN(CCO)CC3)c(Cl)c(O)c21 | n | 51 | n | 99 | n | 72
Cc1ccccc1C(=O)N/N=C/c1cccc2ccccc12 | n | n | n | n | n | n
COc1cccc2oc3ccc(C#Cc4ccccn4)cc3c(=O)c12 | n | n | 83 | n | n | n
O=C(C[C@@H]1C=C[C@H](NC(=O)Nc2ccc(C(F)(F)F)cc2)[C@H](CO)O1)NCCN1CCCC1 | n | n | n | x | 75 | x
SMILES | EWS-Fli block | PGC1a acetyl inh | LGR2 inh | MITF TRPM1 inh | PAX8 reporter | LMP1 NFkB inh
COc1ccc(S(=O)(=O)/N=C2/NC(=O)/C(=C/c3ccco3)S2)cc1 | n | x | n | n | 70 | n
O=C(C[C@H]1C=C[C@H](NC(=O)c2cccnc2)[C@H](CO)O1)NCc1ccc(Cl)c(Cl)c1 | n | n | n | x | n | x
Oc1ccc(Cc2ccccc2)c2cccnc12 | n | n | n | x | 87 | x
O=C(NN=C1c2ccccc2-c2ccccc21)c1ccccc1Br | n | 66 | n | n | x | n
C[C@H](CO)N1C[C@H](C)[C@@H](CN(C)Cc2ccc(Oc3ccccc3)cc2)Oc2ccc(NC(=O)c3ccncc3)cc2CC1=O | n | n | n | x | n | x
CCCCN1C(=N)N([C@@H](CN2CCC[C@H]2CN2C(N)=NC[C@@H]2Cc2ccccc2)C(C)C)C[C@H]1Cc1ccccc1 | n | x | n | n | 63.4 | n
O=C1CN(S(=O)(=O)Cc2ccccc2)C[C@H]2[C@H](c3ccc(C#Cc4ccc(F)cc4)cc3)[C@H](CO)N12 | n | n | x | x | 98.6 | x
CCOC(=O)C1(Cc2cccc(Cl)c2)CCCN(C(=O)c2cccnc2)C1 (configuration not stated) | n | 97 | n | n | n | n
Cc1nn(-c2ccccc2)c(Cl)c1CN(C(=O)CCl)c1cccc2ccccc12 | n | x | n | n | 111 | n
O=C(O)c1cccc(N/N=C/c2sc(N3CCOCC3)nc2-c2ccccc2)c1 | x | n | n | n | x | n
C[C@H]1CN([C@@H](C)CO)C(=O)CCCn2cc(nn2)CO[C@H]1CN(C)Cc1cccc(C(F)(F)F)c1 | n | n | n | x | x | x
CCOc1ccc(-c2nnc(SCC(=O)Nc3ccc4c(c3)c3ccccc3n4CC)n2N)cc1 | x | n | x | 78.0 | n | n
CC(=O)c1ccc(Sc2nnnn2-c2ccccc2)c([N+](=O)[O-])c1 | n | x | 76 | 63 | n | n
COC(=O)C1=C(C)N(Cc2ccc(C(F)(F)F)cc2)C(=NCc2ccccc2)NC1c1cccc(Cl)c1 (configuration not stated) | n | x | 53.0 | x | 99.6 | x
CCCCn1c(=O)[nH]c(=O)c2c1nc(CN1C(=O)c3ccccc3S1(=O)=O)n2CCC | x | x | x | n | x | n
COc1ccc(COc2cc(-c3cccc(OC)c3)nc3ccc(NC(=O)c4cccnc4)cc23)cc1 | n | n | n | n | 65 | n
Cc1ccc(CNC(=O)c2ccc3c(=O)c(O)c(-c4ccc(C)cc4)[nH]c3c2)cc1 | n | n | n | n | 70 | n
CC(C)(C)C(=O)N1CCN(c2ccc(NC(=O)c3ccco3)cc2)CC1 | n | x | n | n | n | n
CNC(=O)C[C@@H]1CC[C@H]2[C@@H](COc3ccc(NC(=O)Nc4ccc(C)cc4)cc3C(=O)N2C)O1 | n | n | n | x | n | x
Cc1cccc(NC(=O)Nc2ccc(Oc3c(F)c(F)c(F)c(F)c3F)cc2)c1 | n | n | n | n | x | n

Compound activity (PubChem BioAssay)
